# KB-V1 MDR tox: kills drug-selected multidrug resistant KB-V1 cells; 400,000 compounds, 3.4% hits; Potency, µM (titrated, usually from 46.1 µM), most hits filed as cytotoxic; KB-V1 MDR cells viability, CellTiter-Glo, 72 h; further: on the % scale 0 is the no-effect control and ±100 the full control effect; nearly all actives have a fitted effect of over 60% in size
#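 Cytotoxicity toward P-gp-expressing KB-V1 cells was determined as loss of CellTiter-Glo luminescence after 72 h at 37 degrees C. Compounds were tested in quantitative HTS format across a concentration range, with curves fitted to normalized data.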
# SW480 rereplic: induces DNA re-replication in SW480 colon adenocarcinoma cells; SW480 DNA re-replication, Hoechst DNA content imaging, 48 h; Potency, µM (highest dose often 46.1 µM), without a hit: at the top dose re-replication activation, most hits filed as activators; 340,000 compounds, 1.8% hits; further: % of control where 0% means no effect; nearly all actives have a fitted effect of over 55% in size
#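 Hoechst fluorescence of nuclei (405 nm excitation, 500-530 nm emission) measured by plate-scanning imager after 48 hr compound exposure at 37 C; re-replication scored as increased number of nuclei with elevated intensity.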
# MCF10A rereplic: DNA re-replication induction in MCF 10a cells; AID 624296; MCF 10A DNA re-replication, Hoechst nuclear intensity, 48 h; Potency, µM (highest dose often 46.1 µM), inactives show top-dose activity, positive = re-replication, most hits filed as activators; 350,000 compounds, 2.9% hits; further: % of control where 0% means no effect; nearly all actives have a fitted effect of over 50% in size
# HT1080-NT tox: kills 2HG-producing HT-1080-NT fibrosarcoma cells; HT-1080-NT fibrosarcoma viability, CellTiter-Glo ATP luminescence, 48 h; Potency, µM (doses to about 46.1 µM), inactives show at the highest dose activity, negative = less viability, hits mostly cytotoxic; 360,000 compounds, 1.6% hits; AID 686970;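 further: NT is the 2HG producing partner of a matched IDH1 knockdown line; 0% = DMSO-treated cells and -100% = media-only wells without cells; nearly all actives have a fitted effect of over 55% in size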
#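 Viability by CellTiter-Glo luminescence after 48 h compound exposure at 37C of HT-1080-NT cells (750/well, RPMI, 5% FBS). % activity scaled between DMSO wells and medium-only wells, then curve-fitted and categorized by curve class.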
# HT1080 IDH1KD tx: HT-1080 IDH1 knockdown cell toxicity (counter line); Potency, µM (highest dose often 46.1 µM), inactives show at the highest dose activity, negative = toxicity, most hits filed as cytotoxic; HT-1080 IDH1 knockdown viability, ATP luminescence, 48 h; 360,000 compounds, 2% hits; AID 686971;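 further: 0% = DMSO wells and -100% = cell-free medium wells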
#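 Knockdown cells (IDH1KD HT-1080) received compounds 2 h after plating at 750 cells/well and were kept 48 h at 37 °C in 5% FBS RPMI. A CellTiter-Glo luminescence read gave % activity for curve fitting.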
# KB-3-1 cytotox: kills parental KB-3-1 adenocarcinoma cells; Potency, µM (top dose mostly 46.1 µM), usual class: cytotoxic; 400,000 compounds, 1.4% hits; AID 1347075; KB-3-1 viability, CellTiter-Glo ATP luminescence, 72 h; further: on the % scale 0 is the no-effect control and ±100 the full control effect; nearly all actives have a fitted effect of over 60% in size
#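 Cells are dispensed, compounds pinned in, plates held at 37 °C for 72 h, then CellTiter-Glo is added and luminescence read after 10 minutes. Cell line: parental KB-3-1 in phenol-red-free DMEM, 10% FBS.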
# Active calls of the source: *; i = inactive; u = inconclusive; x = no result shown; [ ] = another dose, or the depositor's remark. Compounds with a hit are over-represented: about 7.9% of the library has one in this group of screens. The call rests on the fitted dose curve; in most records, active means well fitted curve in the direction sought with a large enough effect; inconclusive means small, poorly fitted or top-dose-only effect, or another doubt; inactive means no such curve, though single readings can be large; an effect the other way counts as inactive or inconclusive. Potency means the concentration at half of the fitted maximal effect.
SMILES,KB-V1 MDR tox,SW480 rereplic,MCF10A rereplic,HT1080-NT tox,HT1080 IDH1KD tx,KB-3-1 cytotox
COc1cccc(NC(=O)Cn2cc(S(=O)(=O)Cc3ccccc3F)c3ccccc32)c1,i,x,x,x,x,u
CN(C)c1nccc(N(Cc2ccccc2)Cc2ccccc2)c1C#N,13µM*,-3.0%,u,-18.3%,-1.9%[9.24 µM],u
C[C@H]1CN([C@@H](C)CO)C(=O)CCCn2cc(nn2)CO[C@@H]1CN(C)S(=O)(=O)c1ccc(Cl)cc1,i,x,x,3.0%,3.2%,i
O=C(NNc1c2ccccc2nc2ccccc12)c1ccc(O)cc1O,i,1.8%,-16.2%,u,u,i
CCC(=O)N1CCN(c2ccc(NC(=O)c3ccc([N+](=O)[O-])o3)cc2Cl)CC1,i,2.3%,u,11.6µM*,7.31µM*,u
CCOC(=O)[C@@H]1[C@H]2COc3ccc(Br)cc3[C@@H]2N2C(=O)N(c3ccc(Cl)cc3)C(=O)[C@@]12C,i,-3.7%,u,-14.4%,-13.0%,u
NNc1nc2cccnc2n(CCNc2ncc(C(F)(F)F)cc2Cl)c1=O,u,1.4%,20.6µM*,-22.1%,u,u
Fc1ccc2[nH]c3c(N4CCc5ccccc5C4)ncnc3c2c1,6.51µM*,-14.4%,u,10.3µM*,2.59µM*,u
CC(C)(C)OC(=O)N(CCc1ccccc1)Cc1ccccc1OCc1ccc(NC(=O)C2CCCC2)cc1,i,u,9.8%,-0.7%,-3.2%,i
NC(c1csc(NC(=O)c2cccc(OC(F)(F)F)c2)n1)c1ccccc1Cl (stereo unspecified),i,x,x,23.1µM*,u,u
CC(=O)c1sc(NC(=O)C=C(C)C)nc1C,i,4.4%,10.6%,-1.1%,-11.6%,i
Cc1nc2ccccc2n1CC(O)COc1ccc(C(=O)O)cc1 (stereo unspecified),i,x,x,x,x,i
Cc1ccccc1/C=N/NC(=O)Cc1ccc(Cl)cc1,i,-9.1%,u,-16.5%,-12.6%,i
O=C(c1ccoc1)N1CCN(c2cc(-c3ccccc3)nc3cc(-c4ccccc4)nn23)CC1,u,x,x,-24.6%,u,16.4µM*
CC1CCN(CC(CS(=O)(=O)c2ccc([N+](=O)[O-])cc2)N2CCC(C)CC2)CC1 (stereo unspecified),u,2.91µM*,1.84µM*,-2.6%,5.1%,5.17µM*
CCOc1cc(/C=C2\CCC/C(=C\c3cc(Cl)c(O)c(OCC)c3)C2=O)cc(Cl)c1O,u,u,u,7.31µM*,5.8µM*,u
CCCCNC(=O)c1[nH]c2ccccc2c1Sc1ccc(C)cc1,i,x,x,x,x,i
O=C(Cn1c(Cn2c(-c3cnccn3)nc3ccccc32)nc2ccccc21)c1ccc(OC(F)(F)F)cc1,i,x,x,13.8%,4.3%,i
O=[S+]1([O-])N=C(Oc2cccnc2)c2ccccc21,i,x,x,x,x,i
Cc1cc(N=Nc2ccccc2)cc(C)c1NC(=O)C(F)(F)F,u,5.0%,6.3%,-2.6%,-3.1%,i
Cc1cc(N(C)C)c(C)cc1/C=C/c1ccnc2ccccc12,6.51µM*,x,x,x,x,2.91µM*
CCOC(=O)c1c(NC(=O)/C=C/C(=O)O)sc(C)c1-c1ccc(F)cc1,u,0.0%,u,20.6µM*,u,u
O=C(Nc1nnc(S(=O)(=O)N2CCCc3ccccc32)s1)c1ccccc1Cl,i,x,x,x,x,i
COc1ccc(C(=O)NC(Nc2ccc(C)cc2)C(Cl)(Cl)Cl)cc1 (stereo unspecified),14.6µM*,-7.7%,5.3%,-17.3%,u,u
O=C(Cc1c[nH]c2ccccc12)NCC(=O)Nc1ccc(F)c(F)c1F,i,-6.1%,2.6%,0.1%,-5.0%,i
SMILES,KB-V1 MDR tox,SW480 rereplic,MCF10A rereplic,HT1080-NT tox,HT1080 IDH1KD tx,KB-3-1 cytotox
Nc1nc(N)c2sc3nc(C(F)(F)F)cc(C(F)(F)F)c3c2n1,18.4µM*,-2.6%,u,-10.7%,-15.5%,i
Cc1ccc(NS(=O)(=O)c2cc(C(=O)NCCSc3ccc(C)cc3)ccc2C)cc1,16.4µM*,15.7%,25.5%,u,u,i
CCOc1ccc(NC(=O)c2cc3sc(Cl)cc3n2CC)cc1,u,x,x,x,x,i
CC1(C(=O)Nc2ccccc2)Cc2c(-c3cccc(C(N)=O)c3)ccnc2O1 (stereo unspecified),i,x,x,1.1%,7.1%,i
O=C(CCCc1nc2ccccc2s1)NCc1ccccc1,23.1µM*,-5.6%,1.3%,5.4%,13.1%,i
O=C(COC(=O)c1cnccn1)NC1CCCc2ccccc21 (stereo unspecified),i,-12.4%,-7.2%,8.9%,0.8%,i
Clc1cccc(CNc2ccn3nc(-c4ccccc4Cl)cc3n2)c1,i,x,x,u,u,i
CN(C)S(=O)(=O)c1ccc2nnn(OCC(=O)NC34CC5CC(CC(C5)C3)C4)c2c1,3.66µM*,-1.2%,22.4%,0.5%,1.2%,i
CCOC(=O)c1c(C)oc2nc(C)nc(NCCc3ccc(C)cc3)c12,i,x,x,x,x,i
CN(C)C(=O)CCC(=O)N1CCCC(C(=O)c2ccc3c4c(cccc24)CC3)C1 (stereo unspecified),i,u,25.4%,-17.9%,-1.3%,i
Cc1[nH]nc2c1C(c1ccccn1)N(c1ccc(Br)cc1)C2=O (stereo unspecified),18.4µM*,-7.1%,-3.8%,-1.1%,-0.1%,i
O=C(NC(=S)Nc1nc(-c2ccc(Cl)cc2)cs1)c1cccs1,i,-136.9%,u,9.7%,4.3%,i
CC(O)C(N)C(=O)O (stereo unspecified),x,-6.5%,0.2%,x,x,x
CCn1c(C)cc(C(=O)COC(=O)c2ccccc2[N+](=O)[O-])c1C,25.9µM*,-4.4%,-6.7%,-1.6%,2.8%,i
Nc1c(N(CCC2=CCCCC2)C(=O)Cc2ccc(F)cc2)c(=O)[nH]c(=O)n1Cc1ccccc1,i,u,14.0%,-3.6%,-7.1%,i
Cn1nnnc1Sc1ncnc2scc(-c3cccc(C(F)(F)F)c3)c12,u,u,3.26µM*,x,x,u
Cc1ccc2[nH]c(=O)c(CN(Cc3cccs3)Cc3nnnn3Cc3ccco3)cc2c1,u,x,x,x,x,i
CCOC(=O)CSC1=NC(=O)CS1,i,u,20.6µM*,-1.9%,-2.0%,i
O=C(CN(c1cccc([N+](=O)[O-])c1)S(=O)(=O)c1ccccc1)NCc1ccccc1,5.8µM*,-2.4%,14.0%,-1.2%,1.2%,i
